Inconclusive results are not listed. Activity calls are given as the source filed them. Calls come from the whole dose curve; as a rule, active = well fitted inhibition curve with a large enough effect; inconclusive = small, poorly fitted or top-dose-only effect; inactive = flat fitted curve, though single readings scatter.

These results are taken from PubChem BioAssay AID2061320 (National Center for Advancing Translational Sciences (NCATS), 2025).

The nature of this assay: Identification of antibody-drug conjugate (ADC) payloads which are substrates of ATP-binding cassette drug efflux transporters: ABCG2-H460-MX20 cell line. The conditions noted are these: H460-MX20 (ABCG2) viability, CellTiter-Glo, 48 h; series mostly up to 28.7 µM. An excerpt: Antibody-drug conjugates (ADCs) feature an antibody recognizing a specific protein joined to a potent toxic payload. Numerous antibody-drug conjugates have received FDA approval; however, clinical resistance arises. Resistance mechanisms include decreased expression or mutation of the antibody target, impaired payload release, or increased expression of ATP-binding cassette (ABC) efflux transporters associated with multidrug resistance. We therefore sought to characterize the interaction of ABC multidrug transporters with ADC payloads. We performed a high-throughput screen with 27 common ADC payloads using cells lines expressing ABC transporters P-glycoprotein (P-gp, encoded by ABCB1) or ABCG2 (encoded by ABCG2). Confirmatory assays were also performed using cells transfected to express P-gp, ABCG2, or MRP1 (encoded by ABCC1). Several commonly used ADC payloads were substrates of P-gp, including calicheamicin gamma1, monomethyl auristatin E, DM1, and DM4. All the pyrrolobenzodiazepines tested - SJG136, SGD-1882, SG2057, and SG3199 - were substrates of P-gp, ABCG2, and MRP1. […] These findings highlight the risk of transporter-mediated resistance with certain ADC payloads and underscore the importance of selecting payloads that evade ABC transporter recognition in future ADC development.
HEK-293 cells were transfected with empty vector (pcDNA) or vector containing the human ABCB1 (MDR-19), ABCG2 (R-5), or ABCC1 gene (MRP1) and were maintained in EMEM with 2 mg/mL G418 added to maintain transporter expression. The HeLa derivative KB-3-1 and the P-gp overexpressing KB-8-5-11 subline were maintained in DMEM; KB-8-5-11 additionally received 100 ng/mL colchicine. H460 parental cells were obtained from the Division of Cancer Treatment and Diagnosis Tumor Repository, National Cancer Institute at Frederick, MD and were cultured in RPMI. The ABCG2 expressing subline H460 MX20 was generated by selecting H460 cells in 20 nM mitoxantrone. Media in all cases was supplemented with 10% FBS and 1% penicillin-streptomycin. We explored 27 common ADC payloads, in two orthogonal, paired cell line sets-a drug selected and transfected set for each transporter--to identify substrates of the ABC transporters P-gp and ABCG2. Compounds were sourced from Levena Biopharma (San Diego, CA), Selleck Chem (Houston, TX), ChemieTek (Indianapolis, IN), or Microsource Discovery Systems (Gaylordsville, CT). Screening was performed as previously described. Briefly, cells were plated at a density of 500 cells/well in 1536 well plates with compounds added using a 1536-head pin tool (Kalypsys, San Diego CA). Cells were incubated with cytotoxic drugs and processed with CellTiter Glo reagent (Promega, Madison, WI) to determine viability after 48 hours. P-gp substrates were identified by comparing compound activity between paired sets of low-expressing (sensitive) and over-expressing (resistant) cell lines.
As to `CC[C@H](C)[C@H](NC(=O)[C@H]1CCCCN1C)C(=O)N(C)[C@H](C[C@@H](OC(C)=O)c1nc(C(=O)N[C@@H](Cc2ccccc2)C[C@H](C)C(=O)O)cs1)C(C)C`, the Potency entry was “inactive”. `COc1cccc2c1C(=O)c1c(O)c3c(c(O)c1C2=O)C[C@@](O)(C(=O)CO)CC3OC1CC(N2CCOC(OC)C2)C(O)C(C)O1` (stereo partly specified): the Potency is 0.0084 µM (active). The result for `COc1cc2cc(c1Cl)N(C)C(=O)C[C@H](OC(=O)[C@H](C)N(C)C(=O)CCS)[C@]1(C)OC1[C@H](C)C1C[C@@](O)(NC(=O)O1)[C@H](OC)/C=C/C=C(\C)C2` (stereo partly specified) reads 15 µM (active); that for `CC[C@H](C)[C@@H]1NC(=O)CNC(=O)[C@H]2Cc3c([nH]c4cc(O)ccc34)S(=O)C[C@H](NC(=O)CNC1=O)C(=O)N[C@@H](CC(N)=O)C(=O)N1C[C@H](O)C[C@H]1C(=O)N[C@@H]([C@@H](C)[C@@H](O)CO)C(=O)N2` (stereo partly specified), 1.06 µM (active). The result for `CC[C@H](C)[C@@H]([C@@H](CC(=O)N1CCC[C@H]1[C@H](OC)[C@@H](C)C(=O)N[C@H](C)[C@@H](O)c1ccccc1)OC)N(C)C(=O)[C@@H](NC(=O)[C@H](C(C)C)N(C)C)C(C)C` reads 0.598 µM (active). In the case of `COc1cc2cc(C(=O)N3C[C@@H](CCl)c4c3cc(O)c3ccccc43)[nH]c2c(OC)c1OC` it was 0.0021 µM (active).
